Data: the supplement of paper PMC8371130
Structures can show the parent of a compound that is named as a salt.

System: HL-1
Assay: relative cell viability (CellTiter-Glo) vs DMSO control (% of DMSO control); higher = more viable cells
In short: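 In 384-well plates, 1000 HL-1 mouse atrial cardiomyocytes per well were plated with compounds at 40, 200, 1000 or 5000 nM in 0.01% DMSO. Hypoxia at 1% O2 for 48 h began one day later and was followed by 24 h of reoxygenation, with parallel plates held in normoxia. CellTiter-Glo luminescence gave cell viability relative to vehicle-treated control cells.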

[1] = oxygen condition: hypoxia 48 h (1% O2) + reoxygenation 24 h, 40 nM
[2] = oxygen condition: hypoxia 48 h (1% O2) + reoxygenation 24 h, 200 nM
[3] = oxygen condition: hypoxia 48 h (1% O2) + reoxygenation 24 h, 1000 nM
[4] = oxygen condition: hypoxia 48 h (1% O2) + reoxygenation 24 h, 5000 nM
[5] = oxygen condition: normoxia 72 h, 40 nM
[6] = oxygen condition: normoxia 72 h, 200 nM
[7] = oxygen condition: normoxia 72 h, 1000 nM
[8] = oxygen condition: normoxia 72 h, 5000 nM

SMILES	relative cell viability [1]	relative cell viability [2]	relative cell viability [3]	relative cell viability [4]	relative cell viability [5]	relative cell viability [6]	relative cell viability [7]	relative cell viability [8]
COC(=O)[C@@H]1CC2=CC(=O)CC[C@]2(C)[C@@]23O[C@@H]2C[C@@]2(C)[C@@H](CC[C@@]24CCC(=O)O4)[C@H]13 [Eplerenone]	102	103	101	103	107	107	108	104
O=C(NC[C@H]1CN(c2ccc(N3CCOCC3=O)cc2)C(=O)O1)c1ccc(Cl)s1 [Rivaroxaban]	91.5	106	99.8	112	99	90.8	103	92.1
OCCN1C[C@H](O)[C@@H](O)[C@H](O)[C@H]1CO [Miglitol]	104	104	119	108	101	102	106	117
Nc1ccn([C@@H]2O[C@H](CO)[C@@H](O)C2(F)F)c(=O)n1 [Gemcitabine]	3.81	3.59	4.33	3.65	3.56	3.5	3.75	3.7
C[C@@H](O)[C@H]1C(=O)N2C(C(=O)OCOC(=O)C(C)(C)C)=C(SC3CN(C4=NCCS4)C3)[C@H](C)[C@H]12 [Tebipenem pivoxil]	98.3	102	99.2	91.2	96.9	92.7	101	93.4
CCOC(=O)C1=C(C)NC(C)=C(C(=O)OCC)C1c1ccccc1/C=C/C(=O)OC(C)(C)C [Lacidipine]	109	102	100	102	106	104	106	106
CCCCN(CCCC)CCCOC(=O)c1ccc(N)cc1 [Butacaine]	103	101	106	106	103	92.7	102	104
Nc1ccn([C@@H]2O[C@H](CO)[C@@H](O)[C@@H]2O)c(=O)n1 [Cytarabine]	89.2	75.5	44.9	5.82	84.9	64.3	35.7	4.29
Nc1nc2[nH]cc(CCc3ccc(C(=O)N[C@@H](CCC(=O)O)C(=O)O)cc3)c2c(=O)[nH]1 [Pemetrexed]	116	104	85.8	74.8	104	95.5	90.8	69.6
C=C1/C(=C\C=C2/CCC[C@]3(C)[C@@H]([C@H](C)CCCC(C)C)CC[C@@H]23)C[C@@H](O)C[C@@H]1O [Alfacalcidol]	109	104	118	106	108	104	88.5	106
O=c1c(-c2ccc(O)cc2)coc2cc(O)cc(O)c12 [Genistein]	104	106	113	110	111	104	106	111
CC(C)NCC(O)c1ccc(NS(C)(=O)=O)cc1 (centres undefined) [Sotalol]	100	98.9	93	99.8	96.9	94.1	98.4	104
CN1C2CCCC1CC(NC(=O)c1nn(C)c3ccccc13)C2 (centres undefined) [Granisetron HCl]	103	102	106	101	101	102	105	102
C[C@]12CCC(=O)C=C1[C@@H]1C[C@@H]1[C@H]1[C@@H]3[C@@H]4C[C@@H]4[C@@]4(CCC(=O)O4)[C@@]3(C)CC[C@@H]12 [Drospirenone]	104	104	109	105	103	112	100	104
O=C(CCCCCCC(=O)Nc1ccccc1)NO [Vorinostat]	101	105	85	27.2	103	101	90.1	14.6
CCOc1nc2cccc(C(=O)O)c2n1Cc1ccc(-c2ccccc2-c2noc(=O)[nH]2)cc1 [Azilsartan]	104	108	111	115	109	110	114	111
CS(=O)(=O)c1ccc(C(=O)Nc2ccc(Cl)c(-c3ccccn3)c2)c(Cl)c1 [Vismodegib]	103	107	108	117	104	110	114	112
Clc1ccc(COC(Cn2ccnc2)c2ccc(Cl)cc2Cl)cc1 (centres undefined) [Econazole nitrate]	102	104	106	108	110	105	102	105
CCOC(=O)C1=C(C)NC(C)=C(C(=O)OC)C1c1cccc([N+](=O)[O-])c1 (centres undefined) [Nitrendipine]	95.9	106	98.1	107	107	103	104	111

SMILES	relative cell viability [1]	relative cell viability [2]	relative cell viability [3]	relative cell viability [4]	relative cell viability [5]	relative cell viability [6]	relative cell viability [7]	relative cell viability [8]
CC(C)(C(=O)O)c1ccc(C(O)CCCN2CCC(C(O)(c3ccccc3)c3ccccc3)CC2)cc1 (centres undefined) [Fexofenadine HCl]	106	96.5	99.8	99.8	107	96.2	104	110
CC[C@H](C)C(=O)O[C@H]1CCC=C2C=C[C@H](C)[C@H](CC[C@@H]3C[C@@H](O)CC(=O)O3)[C@H]21 [Mevastatin]	112	101	99.3	113	101	105	106	119
COc1cc([C@@H]2c3cc4c(cc3[C@@H](O[C@@H]3O[C@@H]5CO[C@@H](C)O[C@H]5[C@H](O)[C@H]3O)[C@H]3COC(=O)[C@H]23)OCO4)cc(OC)c1O [Etoposide]	85.7	67.1	46.6	19.1	91.3	60.8	40	13.9
COc1cc2c(cc1OC)C(=O)C(CC1CCN(Cc3ccccc3)CC1)C2 (centres undefined) [Donepezil HCl]	106	106	110	106	95.9	102	103	107
N[C@@H]1CN(c2c(F)cc3c(=O)c(C(=O)O)cn([C@@H]4C[C@@H]4F)c3c2Cl)CC12CC2 [Sitafloxacin hydrate]	101	98.6	104	108	103	95.3	99	108
C=C1CC[C@H](O)C/C1=C/C=C1\CCC[C@]2(C)[C@@H]([C@H](C)CCCC(C)C)CC[C@@H]12 [Vitamin D3]	104	89.6	54.7	109	94.8	70.8	66.2	116
CN1CC(=O)N2[C@H](c3ccc4c(c3)OCO4)c3[nH]c4ccccc4c3C[C@@H]2C1=O [Tadalafil]	106	105	116	112	106	112	110	121
C[C@]12CCC3=C4CCC(=O)C=C4CC[C@H]3[C@@H]1CC[C@@]2(O)CC#N [Dienogest]	103	104	106	103	105	102	107	107
Cc1ccccc1N1C(=O)c2cc(S(N)(=O)=O)c(Cl)cc2NC1C (centres undefined) [Metolazone]	104	107	107	111	109	110	112	116
Nc1cccc2c1C(=O)N(C1CCC(=O)NC1=O)C2=O (centres undefined) [Pomalidomide]	100	97.5	103	112	96.9	104	103	113
CCOC(=O)[C@H](CCc1ccccc1)N[C@H]1CS[C@H](c2cccs2)CN(CC(=O)O)C1=O [Temocapril HCl]	102	102	104	112	104	77.1	102	110
CCOC(=O)c1c(C)n(C)c2ccc(O)cc12 [Mecarbinate]	102	102	101	113	101	99.4	106	110
O=C1c2c(O)ccc(O)c2C(=O)c2c(NCCNCCO)ccc(NCCNCCO)c21 [Mitoxantrone Hydrochloride]	4.78	4.55	5.93	3.1	4.75	4.41	3.59	3.38
C[C@@H](O[C@H]1OCCN(Cc2nn(P(=O)(O)O)c(=O)[nH]2)[C@H]1c1ccc(F)cc1)c1cc(C(F)(F)F)cc(C(F)(F)F)c1 [Fosaprepitant dimeglumine]	104	105	119	108	113	129	130	105
O=C(Nc1ccccc1)OCC(CN1CCCCC1)OC(=O)Nc1ccccc1 (centres undefined) [Diperodon HCl]	103	101	104	98.6	87.5	107	103	109
CCCCNC(=O)NS(=O)(=O)c1ccc(C)cc1 [Tolbutamide]	99	99.7	101	113	103	102	102	110
CNCC[C@H](Oc1cccc2ccccc12)c1cccs1 [Duloxetine HCl]	92	96	99.8	92.8	89.9	94.3	106	104
N[C@@H](Cc1ccc(O)c(O)c1)C(=O)O [Levodopa]	110	109	107	110	104	101	108	104
CC(=O)[C@H]1CC[C@H]2[C@@H]3CC=C4C[C@@H](O)CC[C@]4(C)[C@H]3CC[C@]12C [Pregnenolone]	100	103	106	117	101	101	105	107
